TDP1 cell noCPT – qHTS for Inhibitors of human tyrosyl-DNA phosphodiesterase 1 (TDP1): qHTS in cells in absence of CPT; Potency, µM (highest dose often 46.2 µM), without a hit: at the top dose activity change, negative = growth inhibition, most hits filed as inhibitors; 420,000 tested, 15% active; DT40 Tdp1-/- hTDP1 cells, no CPT, ATP luminescence, 48 h; also: nearly all actives have a fitted effect of over 55% in size
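Cells were dispensed at 400 per well, compounds added by pin tool, plates incubated ≥48 hr at 37 °C, then CellTiter-Glo added for 30 min at room temperature before luminescence reading. Line: DT40 Tdp1-/- complemented with hTDP1; camptothecin omitted.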
RORg inh – blocks mouse ROR gamma transcriptional activity. Drosophila S2 Gal4-RORgamma UAS-luciferase reporter, 20 h. Potency, µM (highest dose often 53.6 µM), without a hit: top-dose activity change, negative = inhibition, hits mostly inhibitors. 310,000 tested, 5.4% active. AID 2551; also: nearly all actives have a fitted effect of over 60% in size
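Drosophila S2 cells stably expressing Gal4-DBD/mouse RORγ fusion under metallothionein promoter plus UAS-luciferase; compound 1 h, then 700 uM CuSO4 induction for 20 h at ambient temperature; inhibition read as reduced luminescence.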
DT40 TDP1 CPT – growth inhibition of DT40 Tdp1-/-;hTDP1 cells with camptothecin (screen for TDP1 inhibitors); chicken DT40 Tdp1-/-;hTDP1 cells + 20 nM CPT, ATP luminescence, 48 h; Potency, µM (doses to about 46.2 µM), for the others: at the top dose activity change, negative = growth inhibition, hits mostly inhibitors; 420,000 tested, 12% active; also: nearly all actives have a fitted effect of over 55% in size
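Chicken DT40 Tdp1-/- cells complemented with human TDP1, 400 cells/well, exposed to compounds plus 20 nM camptothecin for at least 48 h at 37 C; viability read as ATP content by CellTiter-Glo luminescence.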
TDP1 inh – TDP1 (human) enzyme inhibition; Q9NUW8; recombinant TDP1, AlphaScreen DNA substrate cleavage; Potency, µM (doses to about 130 µM), without a hit: at the highest dose activity change, negative = inhibition, hits mostly inhibitors; 350,000 tested, 0.28% active; AID 485290; also: nearly all actives have a fitted effect of over 40% in size
Target sequence (Q9NUW8 whole entry, looked up): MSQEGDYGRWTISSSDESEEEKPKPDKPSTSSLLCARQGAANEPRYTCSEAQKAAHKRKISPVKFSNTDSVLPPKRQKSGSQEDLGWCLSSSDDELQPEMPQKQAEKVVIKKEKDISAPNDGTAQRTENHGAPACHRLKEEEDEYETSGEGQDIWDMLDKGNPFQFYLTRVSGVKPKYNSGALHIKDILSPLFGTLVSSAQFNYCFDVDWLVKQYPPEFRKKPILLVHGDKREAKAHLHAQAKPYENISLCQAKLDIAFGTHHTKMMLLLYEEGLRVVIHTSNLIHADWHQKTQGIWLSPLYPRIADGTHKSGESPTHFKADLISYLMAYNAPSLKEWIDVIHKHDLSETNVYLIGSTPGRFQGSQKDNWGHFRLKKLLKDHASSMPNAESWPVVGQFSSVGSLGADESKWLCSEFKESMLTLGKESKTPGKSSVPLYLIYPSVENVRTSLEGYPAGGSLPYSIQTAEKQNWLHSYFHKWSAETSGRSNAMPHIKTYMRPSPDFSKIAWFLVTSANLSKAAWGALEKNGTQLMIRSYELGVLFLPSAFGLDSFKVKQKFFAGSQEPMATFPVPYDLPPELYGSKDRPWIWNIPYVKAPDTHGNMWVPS
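Steps: enzyme plus compound, 15 min RT; add biotin/phosphotyrosine-FITC oligonucleotide (15 nM final), react 5 min; add donor/acceptor beads (10 ug/ml final), 10 min; read AlphaScreen. Tdp1 at 1 nM final.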
VP16 counter – inhibits Gal4-VP16 luciferase reporter, ROR gamma counter-screen | Drosophila S2 Gal4-VP16 UAS-luciferase, luminescence, 20 h | Potency, µM (titrated, usually from 53.6 µM), for inactives: top-dose activity, negative = inhibition, actives largely listed as inhibitors | 310,000 tested, 3.5% active | AID 2546;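 also: Gal4-VP16 expression switched on by copper sulfate through the metallothionein promoter; nearly all actives have a fitted effect of over 50% in size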
Active calls of the source: *; ! = not active in a repeat; [ ] = another dose, or the depositor's remark. Most compounds without a hit are left out; they make up all but 19% or so of the library. Calls follow the shape of the dose curve; as a rule, active = well fitted curve in the direction sought with a large enough effect; inconclusive = small, poorly fitted or top-dose-only effect, or another doubt; inactive = no such curve, though single readings can be large; an effect the other way counts as inactive or inconclusive. % is scaled to controls: 0 for no effect and ±100 for the full control effect; potency is read from the fitted curve at half-maximal effect.

`Cc1ccc(CNC(=O)c2cc(-c3ccccc3)nn2CC2CC(c3cccc([N+](=O)[O-])c3)=NO2)cc1` (configuration not stated) gave TDP1 cell noCPT inconclusive and DT40 TDP1 CPT -28%.
For Fc1cc(F)nc(NCc2ccccc2)n1 the results were TDP1 cell noCPT 14%, RORg inh 13%, DT40 TDP1 CPT 13% and VP16 counter -3%.
For COc1ccc(NC(=O)CSc2cc(-c3ccccc3)nc(C)n2)cc1 the results were TDP1 cell noCPT -50%, DT40 TDP1 CPT inconclusive and TDP1 inh 5%.
`COc1ccc(CCN2C(=O)CC(N3CCOCC3)C2=O)cc1` (configuration not stated) gave TDP1 cell noCPT 5%, RORg inh -29%, DT40 TDP1 CPT -10%, TDP1 inh 0%[56.1 µM] and VP16 counter -4%.
Screening Cn1c(=O)c2c(nc(CN3CCN(c4ccccc4)CC3)n2Cc2ccccc2Cl)n(C)c1=O returned TDP1 cell noCPT 15µM*, RORg inh inconclusive, DT40 TDP1 CPT inconclusive, TDP1 inh 4% and VP16 counter -4%.
For COc1ccc(NC(=O)c2ccco2)cc1NC(=O)COc1ccc(Cl)cc1C the results were TDP1 cell noCPT 9.2µM*, DT40 TDP1 CPT 10µM* and TDP1 inh 0%.
Screening Clc1ccccc1C1CC(c2ccccc2)=Nc2ccccc2N1 (configuration not stated) returned TDP1 cell noCPT inconclusive, RORg inh -16%, DT40 TDP1 CPT inconclusive, TDP1 inh 3% and VP16 counter 2%.
O=C(O)CSc1cc(NS(=O)(=O)c2cccc([N+](=O)[O-])c2)c2ccccc2c1O was read as TDP1 cell noCPT 1.8µM*, RORg inh inconclusive, DT40 TDP1 CPT 2.3µM*, TDP1 inh 10% and VP16 counter inconclusive.
Cc1ccc(C)c(N2CCN(c3ccncc3N)CC2)c1 was read as TDP1 cell noCPT 13µM*, RORg inh -34%, DT40 TDP1 CPT 18µM*, TDP1 inh 7% and VP16 counter -7%.
O=S(=O)(c1cccc(Cl)c1)N1CCCC1 was read as TDP1 cell noCPT -12%, RORg inh 19%, DT40 TDP1 CPT -13%, TDP1 inh 5% and VP16 counter 5%.
For COc1ccc(C2=NO[C@@H]3[C@@H]4C[C@@H]([C@H]5C(=O)N(c6ccc7c(c6)OCO7)C(=O)[C@@H]45)[C@H]23)cc1OC the results were TDP1 cell noCPT -2%, RORg inh -1%, DT40 TDP1 CPT -3%, TDP1 inh 4% and VP16 counter -14%.
COc1ccc2c(C=O)c[nH]c2c1 was read as TDP1 cell noCPT -26%, RORg inh 12%, DT40 TDP1 CPT 10%, TDP1 inh -1% and VP16 counter 0%.
Screening Cc1ccccc1OCCn1c(CCNC(=O)C2CCCCC2)nc2ccccc21 returned TDP1 cell noCPT 18µM*, DT40 TDP1 CPT inconclusive and TDP1 inh -8%.
COc1cc(/C=C/C(=O)N2CCCCC2=O)cc(OC)c1OC was read as TDP1 cell noCPT 3.8µM*, RORg inh 7.1µM*, DT40 TDP1 CPT 3µM*, TDP1 inh -3%[56.1 µM] and VP16 counter 7.9µM*.
Cc1cc(F)ccc1-c1cc(C(=O)NCc2ccccc2)[nH]n1 was read as TDP1 cell noCPT inconclusive and DT40 TDP1 CPT 26µM*.
`C=C1C(=O)O[C@@H]2[C@H]3O[C@]3(C)CC/C=C(\C)CC[C@@H]12` gave TDP1 cell noCPT 5.2µM*, DT40 TDP1 CPT 4.6µM* and TDP1 inh 7%.
For O=C(NC1CCCC1)C(c1ccccc1)N(Cc1ccco1)C(=O)Cc1cccs1 (configuration not stated) the results were TDP1 cell noCPT inconclusive, RORg inh 2%, DT40 TDP1 CPT inconclusive, TDP1 inh 2% and VP16 counter -8%.
For Cc1ccc(C)c2[nH]c(=O)c(C(c3nnnn3Cc3ccccc3)N3CCc4ccccc4C3)cc12 (configuration not stated) the results were TDP1 cell noCPT -11%, RORg inh -2%, DT40 TDP1 CPT 21µM*, TDP1 inh -1% and VP16 counter 19%.
Cc1cccc(NC(=O)CCc2nnc3ccc(N4CCC(C)CC4)nn23)n1 was read as TDP1 cell noCPT -6%, RORg inh 1%, DT40 TDP1 CPT -8%, TDP1 inh 4% and VP16 counter 2%.
S=c1[nH]cc(-c2ccc(Cl)cc2)n1Cc1ccccc1 was read as TDP1 cell noCPT 19%, RORg inh 2.5µM*, DT40 TDP1 CPT -4%, TDP1 inh 8% and VP16 counter 2.8µM*.
O=C(c1ccc(F)cc1)N1c2ncnn2C2(CCCCC2)[C@@H]2CCCC[C@@H]21 was read as TDP1 cell noCPT 21µM*, DT40 TDP1 CPT inconclusive and TDP1 inh -2%.
For C=C1CCN([C@@H](C)C(=O)NCCCCCC)S(=O)(=O)c2ccccc21 the results were TDP1 cell noCPT inconclusive, RORg inh -3%, DT40 TDP1 CPT -27% and VP16 counter -1%.
For COc1cccc(C(c2sc3nc(C)nn3c2O)N2CCc3ccccc3C2)c1 (configuration not stated) the results were TDP1 cell noCPT inconclusive, RORg inh -12%, DT40 TDP1 CPT inconclusive, TDP1 inh 1% and VP16 counter 16%.
For CC(=O)Nc1ccc(S(=O)(=O)N2CCN=C2SCc2cccc(C)c2)cc1 the results were TDP1 cell noCPT inconclusive, RORg inh inconclusive, DT40 TDP1 CPT inconclusive, TDP1 inh 3%[56.1 µM] and VP16 counter -8%.
`CCn1c(=O)cc(OCC(=O)NCc2ccc(C)o2)c2ccccc21` gave TDP1 cell noCPT -20%, RORg inh 14µM*, DT40 TDP1 CPT -16%, TDP1 inh -2% and VP16 counter 7%.
Nc1n[nH]c2c1C1(CCCC1)Cc1ccccc1-2 was read as TDP1 cell noCPT inconclusive, RORg inh inconclusive, DT40 TDP1 CPT -14%, TDP1 inh 5% and VP16 counter -11%.
COc1ccc(OCCNC(=O)c2ccccc2OCC(=O)N2CCCCC2)cc1 was read as TDP1 cell noCPT 18µM*, RORg inh 40%, DT40 TDP1 CPT 21µM*, TDP1 inh -5%[56.1 µM] and VP16 counter -1%.
Cc1cccn2c(=O)c(C=NCc3ccco3)c(Nc3ccc(SC(F)F)cc3)nc12 was read as TDP1 cell noCPT inconclusive, RORg inh 0%, DT40 TDP1 CPT 26µM*, TDP1 inh 1% and VP16 counter -15%.
CNC(=S)N1CCN(c2nc(-c3cccc(OC)c3)cs2)CC1 was read as TDP1 cell noCPT inconclusive, RORg inh -1%, DT40 TDP1 CPT inconclusive and VP16 counter 24%.
For COc1cc2c(cc1OC)C(c1cc(Br)ccc1F)N(C(=O)CCl)CC2 (configuration not stated) the results were TDP1 cell noCPT 1.6µM*, RORg inh 7.9µM*, DT40 TDP1 CPT 1.5µM* and VP16 counter inconclusive.

From PubChem
